# About 79,000 compounds went through this panel and 15% of them were active in at least one assay; those are over-represented in the sample as a whole. A number with no mark means an inactive call. The source made the active and inactive calls. No stated cut-off is given here; in the data, active means growth inhibition above about 70%; inactive means the rest.
# Experiments:
# [1] = NCI Yeast Anticancer Drug Screen. Data for the rad50 strain (AID 155);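 further: 0% = growth of vehicle-only cultures of the same strain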; conditions: S. cerevisiae rad50 strain growth inhibition; at 50.0 µM; active compounds read high
# Summary of the method: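 Cells are treated with compound, grown, and their growth is then scored against vehicle-only cultures of the same repair-deficient yeast strain.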
# [2] = NCI Yeast Anticancer Drug Screen. Data for the mec2-1 strain (AID 157); conditions: S. cerevisiae mec2-1 strain, at 50.0 µM, active compounds read high
# Summary of the method: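 Readout is yeast growth inhibition, normalised to vehicle-treated controls, in the mec2-1 strain exposed to compound.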
# [3] = NCI Yeast Anticancer Drug Screen. Data for the sgs1 mgt1 strain (AID 161);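 further: 0% = growth of cultures given vehicle only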; conditions: S. cerevisiae sgs1 mgt1 strain, at 50.0 µM, active compounds read high
# Summary of the method: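 Yeast cells carrying a defined DNA-repair defect were exposed to test compounds. Growth inhibition was measured relative to vehicle-treated controls.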
# [4] = NCI Yeast Anticancer Drug Screen. Data for the cln2 rad14 strain (AID 165);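 further: 0% = growth equal to vehicle treated cultures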; conditions: S. cerevisiae cln2 rad14 strain, at 50.0 µM, active compounds read high
# Summary of the method: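 Relative to vehicle controls, growth inhibition of compound-treated cln2 rad14 yeast was recorded.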
# [5] = NCI Yeast Anticancer Drug Screen. Data for the bub3 strain (AID 167); conditions: S. cerevisiae bub3 mutant strain, at 50.0 µM, active compounds read high
# Summary of the method: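 Part of a panel of yeast mutants defective in DNA damage repair or cell cycle regulation. Each strain is grown with compound, and inhibition is calculated relative to solvent-treated cultures.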
# [6] = NCI Yeast Anticancer Drug Screen. Data for the mlh1 rad18 strain (AID 175); conditions: S. cerevisiae mlh1 rad18 strain growth inhibition; at 50.0 µM; active compounds read high
# Summary of the method: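 Test agents were incubated with a yeast strain of defined genotype (DNA damage repair defect). Inhibition of growth was derived by comparison with vehicle-exposed cultures.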
Structure (SMILES),growth inhibition [1],growth inhibition [2],growth inhibition [3],growth inhibition [4],growth inhibition [5],growth inhibition [6]
O=C(O)c1ccc(Br)cc1,5.1%,-6.05%,2.8%,-25.2%,9.8%,0%
C=CCCc1cc(OC)ccc1C(=O)C(C)C,4.3%,-17.8%,-20.1%,-20.8%,0.2%,-12.6%
CSc1nc(Cl)nc2[nH]ncc12,11.3%,-5.4%,1.1%,-17.3%,4.45%,30.9%
NC(N)=NCc1ccc2c(c1)OCO2,-28.4%,-2.95%,-1%,10.1%,-10.9%,-34.1%
CC(=O)Oc1cccc2c(/C=N/NC(N)=S)ncc(C)c12,87.6% (active),78.3% (active),86.7% (active),83.5% (active),84.6% (active),90.3% (active)
CN1CCN(C(=S)N(C)C(=O)c2ccc(Cl)cc2)CC1,13.3%,-20.1%,-20.3%,19.1%,-22.9%,-9.65%
COc1ccc(-c2oc3ccc(C)cc3c(=O)c2O)cc1,6.9%,-8%,-14.8%,14.8%,-5.7%,-26.8%
Cc1cn(C)c2c1-c1oncc1CC2,-4.3%,-14.7%,5.4%,-7%,-35.3%,2.3%
CN(C)CCCNC(=O)Nc1ccc(Cl)cc1,8.15%,8.15%,0.15%,11.8%,-0.35%,12.8%
Clc1ccc(CN2COc3c(ccc4ccccc34)C2)cc1Cl,1.65%,15.2%,17.6%,9.65%,7.1%,13.8%
CCOC(=O)c1cc(OC(C)=O)c2ccccc2c1,26.9%,9.2%,41.5%,15.8%,61.5%,41.5%
O=C(N1CCOCC1)C12OC3CC(CC(C3)O1)O2,8.5%,1.95%,3.45%,11.2%,17.6%,4.65%
O=C(Cl)c1ccc(Cc2ccc([N+](=O)[O-])cc2)cc1,14.8%,8.4%,11.4%,-21.9%,-17.1%,12.4%
O=C([O-])c1ccc2c(c1)-c1nc-2nc2[n-]c(nc3nc(nc4[n-]c(n1)c1ccc(C(=O)[O-])cc41)-c1cc(C(=O)[O-])ccc1-3)c1ccc(C(=O)[O-])cc21.[Fe+2],-1.2%,-0.5%,-13.6%,3.65%,7.5%,-1.75%
COc1cc(/C=C/c2ccccn2)oc(=O)c1,5.2%,-6.7%,-2.05%,-14.3%,-12.1%,7.9%
CC(C)(C)OC(=O)N/N=C(/N)Cc1ccccc1,-36.2%,-3.65%,-18.4%,6.5%,6.4%,5.55%
COC(=O)C1(C2CCCCCCC2=O)NC(=S)NC(=O)C1C#N (stereo unspecified),4.35%,-18.8%,-28.1%,11.2%,-24.9%,-4.05%
CC(=O)Nc1ncc(Sc2ccc([N+](=O)[O-])cc2)s1,-6.5%,-30.9%,-8.35%,15.3%,-11.8%,5.65%
CCN(CC)c1ccc(-c2c3ccccc3nc3ccccc23)cc1,-5.05%,-7.75%,7.45%,-12.4%,-17.1%,-3.5%
Oc1[nH]c2ccccc2c1N=NC1=NCCCCN1,-33.2%,-36.5%,-6.65%,15.7%,-3.35%,-14.7%
Cc1cc2c(cc1C)NS(=O)(=O)N2,18.4%,10.4%,7.25%,-21.7%,4.9%,7.35%

Structure (SMILES),growth inhibition [1],growth inhibition [2],growth inhibition [3],growth inhibition [4],growth inhibition [5],growth inhibition [6]
Cc1nc2ccc(I)cc2c(=O)n1-c1ccc(N=Cc2ccc(N(C)C)cc2)cc1,4.7%,9.1%,14.3%,4.95%,-2.9%,10.9%
O=C(CCCN1CCC2(CC1)NC(=O)c1ccccc1O2)c1ccc(F)cc1,23.6%,10.6%,55.5%,48.9%,36.8%,21.7%
CC(C)(C)NC(=O)NCCCl,1%,-11.4%,-2.45%,-33.9%,2.95%,5.35%
Cc1c(-c2ccccc2)c(-c2ccccc2)c(C)c(-c2ccc3c(c2)CCCC3)c1-c1ccccc1,-15%,-3.35%,-33.2%,1.75%,22.2%,-16.7%
O=C1NOCC1NCc1c(O)ccc2ccccc12 (stereo unspecified),19.9%,13.2%,33.7%,26.6%,17.9%,23.2%
Cc1ccc(S(=O)(=O)CCCCS(=O)(=O)c2ccc(C)cc2)cc1,1.8%,4.35%,-7.1%,-62.4%,-27.2%,2.3%
Nc1nc2c(=O)[nH]c(=O)[nH]c2n1C1OC(CO)C(O)C1O (stereo unspecified),4.7%,-3.9%,0.35%,4.9%,14.2%,-6.1%
CCCN1C(=O)CC(NC(C)=O)C1=O (stereo unspecified),-2.85%,6.45%,8.1%,-17.9%,-5.85%,9.65%
C=CCOC(=O)Nc1ccc(S(=O)(=O)N2CCCCC2)cc1,9%,6.1%,2.95%,-17.4%,17.6%,-5.15%
N#Cc1c(C(F)(F)F)cc(-c2cccs2)nc1SC(C(=O)Nc1c(F)cccc1F)c1ccccc1 (stereo unspecified),15.8%,-19.6%,23%,20.2%,15%,25.9%
O=C(Nc1ccc(Cl)c(Cl)c1)OCCN1CCOCC1,82.3% (active),97.2% (active),94% (active),67.2%,91.2% (active),92.8% (active)
O=C(c1ccc(O)cc1)C1N=NCC1c1ccccc1 (stereo unspecified),-15.8%,-9.8%,-11.8%,-17.8%,56.8%,13.8%
O=C(C(=O)c1cccs1)c1cccs1,3.1%,9.05%,34.4%,6.15%,-17.5%,22.5%
Cc1cn(C2CC(OS(C)(=O)=O)C(COC(c3ccccc3)(c3ccccc3)c3ccccc3)O2)c(=O)[nH]c1=O (stereo unspecified),30.9%,1.95%,16.6%,-15.2%,-0.9%,15.3%
CCOC(=O)CCCN(c1ccc(OC)c(OC)c1)S(=O)(=O)c1ccc(C)cc1,32.1%,12.7%,43%,18.8%,16.4%,34.2%
CC(=O)Oc1cc(O)oc(=O)c1,33%,-14.8%,21.1%,19.3%,11.3%,13.1%
O=C(O)c1cccc(F)n1,-0.45%,2.05%,-1.8%,3.1%,-0.65%,-1.85%
O=C1CCCC(=O)N1CCCO,10.1%,-6.4%,-24.2%,-91%,-6.4%,6.5%
CC(C)C(CCN1CCCC1(C)C)(C(N)=O)c1ccccc1 (stereo unspecified),-4.85%,-12.6%,-4.2%,-34%,9.6%,7.75%
O=C1NC2c3ccccc3CCC12 (stereo unspecified),-1.55%,-5.45%,-1.5%,-71.8%,8.65%,-4.5%
